Records with an inconclusive call do not appear. The source made the active and inactive calls. Calls follow the shape of the dose curve; as a rule, active = well fitted curve in the direction sought with a large enough effect; inconclusive = small, poorly fitted or top-dose-only effect, or another doubt; inactive = no such curve, though single readings can be large; an effect the other way counts as inactive or inconclusive.
Key:
[1] = qHTS to identify inhibitors of the type 1 interferon - major histocompatibility complex class I in skeletal muscle: primary screen against the NCATS Pharmaceutical Collection (AID 1347407); conditions: human skeletal muscle cells, IFN-b-induced MHC-I HiBiT luminescence, 24 h; series mostly up to 45.9 µM;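 also: luminescence of HiBiT knocked into endogenous HLA-B as interferon-induced MHC class I level; % is scaled to controls: 0 for no effect and ±100 for the full control effect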
Procedure, shortened: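 A qHTS format is used: 8-point, 1:5 compound series with 46 uM top final concentration, applied alongside 4 ng/ml IFN-beta to HLA-B*08:01-HiBiT knock-in myoblasts. Luminescence is measured after 24 h treatment.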

[2] = target: Protein phosphatase 1D (Homo sapiens) (UniProt O15297); experiment: RapidFire Mass Spectrometry qHTS Assay for Modulators of WT P53-Induced Phosphatase 1 (WIP1) (AID 1347424); conditions: WIP1 dephosphorylation of phosphopeptide, RapidFire MS; series mostly up to 63 µM;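 also: amount of dephosphorylated VEPPL-S-QETFS peptide product formed by WIP1; plate controls were DMSO wells for no effect and GSK830371 inhibitor control at 10 µM for full effect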
Chain of Protein phosphatase 1D (Homo sapiens) (O15297 whole entry, looked up): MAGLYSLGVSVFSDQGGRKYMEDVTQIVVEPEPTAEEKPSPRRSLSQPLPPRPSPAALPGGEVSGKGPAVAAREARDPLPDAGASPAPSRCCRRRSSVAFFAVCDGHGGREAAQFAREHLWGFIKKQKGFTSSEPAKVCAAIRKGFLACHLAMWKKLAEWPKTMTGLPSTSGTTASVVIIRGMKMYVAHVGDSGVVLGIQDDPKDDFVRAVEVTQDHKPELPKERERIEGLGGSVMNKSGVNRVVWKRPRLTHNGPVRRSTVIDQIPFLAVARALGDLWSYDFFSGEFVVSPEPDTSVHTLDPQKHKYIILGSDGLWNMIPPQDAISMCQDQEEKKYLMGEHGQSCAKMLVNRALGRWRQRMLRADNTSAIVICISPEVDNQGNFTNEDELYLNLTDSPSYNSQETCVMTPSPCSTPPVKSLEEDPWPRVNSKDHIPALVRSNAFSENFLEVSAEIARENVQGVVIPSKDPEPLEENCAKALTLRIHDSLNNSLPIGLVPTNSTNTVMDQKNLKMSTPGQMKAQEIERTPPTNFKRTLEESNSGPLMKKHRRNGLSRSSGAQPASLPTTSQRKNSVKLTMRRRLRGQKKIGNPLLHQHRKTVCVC
Procedure, shortened: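 10 nM WIP1 + cpd, 1 h RT; + 2 uM VEPPL-pS-QETFS, 5 min RT; stop 0.5% formic acid; labelled product standard 1 uM; RapidFire MS. Buffer 50 mM Tris pH 7.5, 30 mM MgCl2, 1 mM TCEP.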

[3] = target: Protein phosphatase 1D (Homo sapiens) (UniProt O15297); experiment: Rhodamine-PBP qHTS Assay for Modulators of WT P53-Induced Phosphatase 1 (WIP1) (AID 1347425); conditions: recombinant WIP1, Rhodamine-PBP phosphate fluorescence, real-time; series mostly up to 57.5 µM; also: % of control where 0% means no effect
Procedure, shortened: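 WIP1 (5 nM final) was preincubated with compound for 1 hour at room temperature. It then dephosphorylated 10 uM VEPPL-pS-QETFS peptide in Tris-HCl pH 7.5 with 30 mM MgCl2. Released Pi was detected by 10 uM Rh-PBP fluorescence (ex 525/em 598 nm) read at 1-min intervals for 11 min, as delta f1 - f0.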

[4] = target: Calcium and integrin-binding protein 1 (Homo sapiens) (UniProt Q99828); experiment: Primary qHTS for Identification of Calcium Integrin Binding Protein 1 (CIB1) Competitor (AID 1508620); conditions: CIB1-GST / FITC-alphaIIb peptide fluorescence polarization; series mostly up to 114 µM;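 also: GST tagged CIB1 binding a fluorescein labelled alphaIIb integrin peptide tracer; top concentration of the series differs between compounds; % is scaled to controls: 0 for no effect and ±100 for the full control effect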
Chain of Calcium and integrin-binding protein 1 (Homo sapiens) (Q99828 whole entry, looked up): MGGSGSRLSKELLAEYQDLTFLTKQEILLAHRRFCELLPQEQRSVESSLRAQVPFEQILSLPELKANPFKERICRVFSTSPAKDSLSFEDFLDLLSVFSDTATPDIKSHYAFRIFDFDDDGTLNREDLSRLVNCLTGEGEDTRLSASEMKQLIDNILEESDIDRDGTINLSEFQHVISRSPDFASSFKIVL
Procedure, shortened: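 CIB1-GST (1 uM final) and compound incubated 15 min at room temperature before adding FITC-alphaIIb peptide tracer (100 nM final). Competition for binding read by fluorescence polarization (ex 480, em 540) after another 15 min at room temperature.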

[5] = qHTS to identify inhibitors of the type 1 interferon - major histocompatibility complex class I in skeletal muscle: primary screen against the NCATS Mechanism Interrogation Plate v5.0 (MIPE) Libary (AID 1347411); conditions: iHSKM cells + IFN-b, HiBiT-tagged MHC-I luminescence, 24 h; series mostly up to 45.8 µM;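 also: plate controls were vehicle for no effect and reference inhibitor for full effect; nearly all actives have a fitted effect of over 65% in size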
Procedure, shortened: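 Immortalized human C25cl48 myoblasts with HiBit knocked into endogenous HLA-B*08:01 were stimulated with 4.0 ng/ml IFN-beta and exposed to compounds (11-point 1:3 titration, top 46 uM final) for 24 hrs at 37 C; HiBiT lytic luminescence measured.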

[6] = Primary qHTS for inhibitors of La Crosse Virus (LACV) - induced cell death in SH-SY5Y cells (AID 1508616); conditions: SH-SY5Y LACV cytopathicity rescue, ATP luminescence, 6 d; series mostly up to 4.29 µM;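 also: top concentration of the series differs between compounds; 0% = infected DMSO wells and 100% = uninfected DMSO wells; higher means more rescue of cells from virus-induced death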
Procedure, shortened: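 Luminescent ATP readout (ATPLite 1step, 5 min room temperature) measured rescue from LACV-induced death after 6 days of infection at 0.01 MOI; normalized to infected DMSO wells and uninfected DMSO wells.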

[7] = Counterscreen qHTS for small molecule stabilizers of the endoplasmic reticulum resident proteome: GLuc-NoTag assay (AID 1508627); conditions: Gaussia luciferase NoTag secretion counterscreen, luminescence, thapsigargin 100 nM for final 4 h; series mostly up to 76.4 µM;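 also: SH-SY5Y cells given compound then 100 nM thapsigargin to empty ER calcium; 0% = thapsigargin alone and -100% = DMSO vehicle control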
Procedure, shortened: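 Luminescence of Gaussia luciferase secreted into the medium (coelenterazine, 0.07x final, unlysed cells) was the read-out. Human SH-SY5Y neuroblastoma cells constitutively secreting untagged GLuc received compound for 19 h, then 100 nM thapsigargin for 4 h.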

Cc1cc(C)c(NC(=O)CN(CC(=O)O)CC(=O)O)c(C)c1Br
inactive: outcome [1] | outcome [2] | outcome [3] | outcome [4]

Cc1onc(-c2ccccc2)c1-c1ccc(S(N)(=O)=O)cc1
inactive: outcome [5] | outcome [2] | outcome [3] | outcome [4]

Cn1c(=O)c2c(ncn2CCO)n(C)c1=O
inactive: outcome [1] | outcome [3] | outcome [4]

Nc1c2c(nc3c1CCC3)CCCC2
inactive: outcome [1] | outcome [2] | outcome [3] | outcome [4]

COc1ccc2cc(CCC(C)=O)ccc2c1
inactive: outcome [1] | outcome [2] | outcome [3] | outcome [4]

Cc1ccsc1/C=C/C1=NCCCN1C
inactive: outcome [1] | outcome [2] | outcome [3] | outcome [4]

CC(C)C[C@@H](N)C(=O)O
inactive: outcome [1] | outcome [2] | outcome [3] | outcome [4]

O=C(O)Cn1c(C(=O)Nc2nc(-c3ccccc3Cl)cs2)cc2ccccc21
inactive: outcome [1] | outcome [6] | outcome [4]

CCCC(O)C(CC)CO (centres undefined)
inactive: outcome [1] | outcome [2] | outcome [3] | outcome [4] | outcome [7]

NC(=O)NS(=O)(=O)c1ccc(N)cc1
inactive: outcome [1] | outcome [2] | outcome [3] | outcome [4]

CCN(CC)CCc1nc(-c2ccccc2)no1
inactive: outcome [1] | outcome [2] | outcome [3] | outcome [4]

CC1CC(OC(=O)c2ccccc2O)CC(C)(C)C1 (centres undefined)
inactive: outcome [1] | outcome [2] | outcome [3] | outcome [4]

NS(=O)(=O)c1cc(-c2nn[nH]n2)c(NCc2cccs2)cc1Cl
inactive: outcome [1] | outcome [2] | outcome [6] | outcome [4]

CC(=O)N[C@@H](Cc1ccc(O)cc1)C(=O)O
inactive: outcome [1] | outcome [3] | outcome [6] | outcome [4]

O=C(O)[C@@H]1[C@H]2C[C@H]3c4[nH]c5ccccc5c4CCN3C[C@@H]2CC[C@@H]1O
inactive: outcome [1] | outcome [3] | outcome [6]

O=C(O)CCCc1ccccc1
inactive: outcome [1] | outcome [2] | outcome [3] | outcome [4]

CCCCCCCCCCCCCCCCC(C(=O)O)C(O)(CC(=O)O)C(=O)O (centres undefined)
inactive: outcome [1] | outcome [3] | outcome [6] | outcome [4]

O=C(O)c1ccccc1OP(=O)(O)O
inactive: outcome [1] | outcome [2] | outcome [6] | outcome [4]

CN1C[C@@H]2C[C@H]1CN2c1cc2c(cc1F)c(=O)c(C(=O)O)cn2C1CC1
inactive: outcome [2] | outcome [3] | outcome [6]

Cc1cc(OI)c(C(C)C)cc1-c1cc(C(C)C)c(OI)cc1C
inactive: outcome [1] | outcome [2] | outcome [3] | outcome [4]

O=C(/C=C/c1ccc(O)c(O)c1)O[C@@H]1C[C@@](OC(=O)/C=C/c2ccc(O)c(O)c2)(C(=O)O)C[C@@H](O)[C@@H]1O
inactive: outcome [1] | outcome [2] | outcome [3] | outcome [4]

O=c1[nH]cnc2nc[nH]c12
inactive: outcome [1] | outcome [2] | outcome [3] | outcome [4]

CCCCCC(N)=O
inactive: outcome [2] | outcome [3] | outcome [4]

COc1ccc(Cc2cnc(N)nc2N)cc1OC
inactive: outcome [2] | outcome [3] | outcome [6] | outcome [4]

COc1ccccc1Oc1c(NS(=O)(=O)c2ccc(C(C)(C)C)cc2)nc(-c2ncccn2)nc1OCCO
inactive: outcome [2] | outcome [3] | outcome [6] | outcome [4]

COc1ccccc1OCC(O)CO (centres undefined)
inactive: outcome [2] | outcome [3] | outcome [6] | outcome [4]

c1ccc2[nH]ccc2c1
inactive: outcome [2] | outcome [3] | outcome [6] | outcome [4]

CCN(CC)C(=O)c1cccc(C)c1
inactive: outcome [2] | outcome [3] | outcome [6] | outcome [4] | outcome [7]

O=C(O)c1ccc[n+]([O-])c1
inactive: outcome [2] | outcome [3] | outcome [4]

C[n+]1ccccc1/C=N/O
inactive: outcome [2] | outcome [3] | outcome [6] | outcome [4]

O=c1[nH]c2cc(C(F)(F)F)c(N3CCOCC3)cc2n(CP(=O)(O)O)c1=O
inactive: outcome [2] | outcome [3] | outcome [6] | outcome [4]

CCS(=O)(=O)CCn1c([N+](=O)[O-])cnc1C
inactive: outcome [2] | outcome [3] | outcome [6] | outcome [4]

O=C(O)Cc1cn(-c2ccccc2)nc1-c1ccc(Cl)cc1
inactive: outcome [2] | outcome [3] | outcome [6] | outcome [4]

COc1ccc(O)cc1
inactive: outcome [2] | outcome [3] | outcome [6] | outcome [4]

CCCCCCCCCCOc1cc2c(=O)c(C(=O)OCC)c[nH]c2cc1OCC
inactive: activity change, negative = inhibition [2] 14.2% [at 6.17 µM] | activity change, negative = inhibition [3] 9.27% [at 4.81 µM] | activity change [6] 5.38% [at 0.431 µM] | activity change, negative = inhibition [4] 6.25% [at 12.4 µM]

C=CCN1C[C@H](C(=O)N(CCCN(C)C)C(=O)NCC)C[C@@H]2c3cccc4[nH]cc(c34)C[C@H]21
inactive: outcome [2] | outcome [3] | outcome [6] | outcome [4]

Cc1cc(NC(=O)C2=C(O)c3ccccc3S(=O)(=O)N2C)no1
inactive: outcome [2] | outcome [3] | outcome [6] | outcome [4]
